# PLC-beta3 inh: PLC-beta3 (human) inhibition, primary screen; Q01970; Purified PLC-beta3, fluorogenic substrate, fluorescence; inhibition, % at 12.2 µM; hit rate 0.18% among 370,000; AID 720704; in the data active = inhibition above about 11%;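 note: 0% = median of compound wells on plate and 100% = full blocker control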
# KLK7 zymogen act: activates the human kallikrein-7 zymogen. activation, % at 7 µM. purified proKLK7, EDANS-DABCYL substrate fluorescence; 100% is mature enzyme control, 0% vehicle. hit rate 0.9% among 370,000. P49862;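 active = activation above the mean of all tested compounds plus 3 SD, computed per campaign excluding outliers beyond control limits, cut at about 13% in these data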
# ADAM17 inh: inhibitors of human ADAM17 | P78536 | recombinant ADAM17, EDANS/DABCYL FRET peptide cleavage | hit rate 0.83% among 370,000 | inhibition, % at 6.95 µM;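 active = inhibition above the mean of compounds lying between control limits plus 3 SD, set per campaign, cut at about 8.5% in these data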;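 note: 0% = DMSO-only wells as the low control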
# sPLA2-III inh: Blocks human group III sPLA2 activity; inhibition, % at 12.2 µM; hit rate 0.56% among 370,000; QFRET BODIPY PC-A2 liposome hydrolysis, fluorescence;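 active = inhibition above mean plus 3 SD of compounds lying within the high and low control bounds, cut at about 19% in these data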;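 note: 0% = median of test compound wells and 100% = no enzyme DMSO wells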
# Target sequence (Q9NZ20 whole entry, looked up): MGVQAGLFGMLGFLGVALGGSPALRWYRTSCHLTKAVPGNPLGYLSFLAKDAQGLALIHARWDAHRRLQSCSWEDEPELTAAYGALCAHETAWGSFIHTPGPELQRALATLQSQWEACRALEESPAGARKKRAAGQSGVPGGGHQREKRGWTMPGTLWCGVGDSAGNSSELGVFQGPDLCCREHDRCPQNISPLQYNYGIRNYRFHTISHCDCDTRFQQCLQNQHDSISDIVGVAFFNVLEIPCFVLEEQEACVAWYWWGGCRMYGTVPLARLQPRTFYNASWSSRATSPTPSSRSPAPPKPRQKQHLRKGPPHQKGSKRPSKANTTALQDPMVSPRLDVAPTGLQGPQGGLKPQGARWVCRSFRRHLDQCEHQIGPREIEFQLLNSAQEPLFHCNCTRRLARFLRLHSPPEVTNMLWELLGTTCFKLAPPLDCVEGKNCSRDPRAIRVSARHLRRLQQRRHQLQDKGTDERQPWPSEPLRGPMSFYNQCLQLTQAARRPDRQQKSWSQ
# ADAM10 inh: inhibitors of human ADAM10; recombinant ADAM10, EDANS/DABCYL FRET peptide cleavage, 3 h; inhibition, % at 7 µM; hit rate 0.62% among 370,000; AID 720582;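 active = inhibition above a per-campaign cutoff equal to the mean of compounds falling between control-based bounds plus 3 SD, cut at about 20% in these data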;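 note: 0% = DMSO wells while the 100% control is not disclosed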
# PLCg1 inh: PLC-gamma1 (human) inhibition, primary screen; P19174; purified PLC-gamma1, fluorogenic substrate, fluorescence; inhibition, % at 12.2 µM; hit rate 0.84% among 370,000; AID 720700; in the data active = inhibition above about 9.5%
# An asterisk follows results filed as active; i = inactive; . = not tested or not shown. Compounds with a hit are over-represented: about 3.4% of the library has one in this group of screens.
SMILES,PLC-beta3 inh,KLK7 zymogen act,ADAM17 inh,sPLA2-III inh,ADAM10 inh,PLCg1 inh
COc1cc(O)c([C@@H](CC(=O)N2CC(C)CC(C)C2)c2ccc3c(c2)OCO3)c(OC)c1 (stereo not given in full),3,.,3,-18,11,0
Cc1ccccc1NS(=O)(=O)c1ccc(NC(=O)CSCc2ccc(Br)cc2)cc1,-5,0,15*,-38,32*,9
COc1ccccc1NC(=O)Nc1nc(C(N)CCc2ccccc2)cs1 (stereo not given),10,0,8,3,7,11*
S=C(Nc1ccc(Cl)cc1)OC1CCC12CCC(c1ccccc1)CC2 (stereo not given),1,0,4,-1,6,0
C[C@H]1[C@H](N)CC[C@@]23CCCN2C(=O)CCC[C@@H]13,1,.,-2,2,-9,0
Cc1cc(C)c(NC(=S)NCCO)c(C)c1,0,0,-4,4,2,4
CCCCCCCCN1C(=O)[C@@H](CC(=O)NCCCOC)C[C@@]2(C(=O)OC)C1=C[C@H](COCc1ccccc1)O[C@@H]2C,-4,1,-4,1,-4,2
CN(c1c2c(nc3ncnn13)CCCC2)C1CCCCC1,-3,1,3,0,5,-3
CCCCNC(=O)C[C@H]1C[C@@]2(C(=O)OC)C(=C[C@H](C3CCCC3)O[C@@H]2C)N(Cc2ccco2)C1=O,6,1,3,-6,4,-2
O=C(CSc1nnc(COc2ccccc2)n1-c1ccccc1)Nc1ccc(S(=O)(=O)Nc2nccs2)cc1,2,0,4,-59,14,-1
O=C(NC1CCCCN(Cc2cccc(Cl)c2)C1=O)c1ccc(Cl)cc1Cl (stereo not given),-1,0,-2,9,5,5
COc1cccc(NC(=O)C2CCCN2C(=O)NC2CCC(C)CC2)c1 (stereo not given),2,0,-2,4,-3,-1
O=C1CC(c2ccc3c(c2)OCO3)C2=C(CCCC2=O)N1 (stereo not given),3,1,3,3,7,10*
CCCCOCCCNC(=S)Nc1ccc(S(=O)(=O)N2CCOCC2)cc1,6,-1,2,-4,11,4
COc1ccc(C(O)c2nc(-c3ccc(F)cc3OC)cs2)cc1 (stereo not given),1,0,2,-19,7,1
COc1ccc(C(=O)NCCS(=O)(=O)NCc2ccccc2)cc1,-6,0,1,-2,-2,-1
C=CCCC1(CCC)C(=O)/C(=C(\O)c2ccccc2)C(=O)C(CCC)=C1OC (stereo not given),-1,0,0,3,-4,1
COc1cc2c(=O)n(Cc3ccccc3)c(=O)n(CC(=O)NCCc3ccccc3)c2cc1OC,8,0,-2,0,-8,9.5*
CCCc1nnn(S(=O)(=O)c2ccc([N+](=O)[O-])cc2)c1CCC,13*,0,5,10,-9,12*
O=C1C2C(C(=O)N1/N=C/c1cc([N+](=O)[O-])c(O)cc1O)C1C=CC2C12CC2 (stereo not given),0,0,2,3,10,29*
COc1ccc(C(=S)N2CCN(c3cccc(Cl)c3)CC2)cc1,5,0,-1,20*,6,0
Cc1ccccc1CNC(=O)C1CCC(CNS(=O)(=O)c2cccc3cccnc23)CC1 (stereo not given),4,-1,1,-7,0,2
Cc1ccc(-n2c(C)cc(C3=NNC(=NC4CC4)SC3)c2C)cc1C,-21,-1,9.5*,-4,5,-11
c1coc(CSSCc2ccco2)c1,-18,0,4,9,-18,13*
S=c1[nH]nc(-c2cc(-c3ccccc3)n[nH]2)n1/N=C/c1cccc2ccccc12,0,-1,0,9,-2,-1
SMILES,PLC-beta3 inh,KLK7 zymogen act,ADAM17 inh,sPLA2-III inh,ADAM10 inh,PLCg1 inh
CCn1c(-c2cc(Cl)ccc2OC)n[nH]c1=S,-1,0,-5,14,-3,-1
CCSc1nc2c(c(=O)[nH]1)C(c1ccccn1)C1=C(CC(C)(C)CC1=O)N2 (stereo not given),-324,32*,-307,-1,i,-247
COc1ccc(OC)c(CN2C(=O)CSCC2(C)C(=O)NCc2ccccc2)c1 (stereo not given),12*,-1,3,1,0,3
COc1ccc(NC(=O)/C(Cl)=C(/Cl)S(=O)(=O)Cc2ccccc2)cn1,7,2,3,-1,12,10*
CC(C)CC(=O)N1CCN(c2ccc([N+](=O)[O-])c(NCc3ccccc3)c2)CC1,8,1,13*,-22,18,13*
CCN1CCCCC(NC(=O)c2ccccc2OC)C1=O (stereo not given),-2,0,-8,10,-13,0
CN(C(=O)c1cccc(NC(=O)Cc2cccc(NC(=O)C3CCN(C(=O)C4CC4)CC3)c2)c1)C1CC1,10,0,6,9,8,13*
C=CCNC(=O)c1ccccc1NC(=O)c1ccc(Cl)c(S(=O)(=O)Nc2ccccc2)c1,-6,0,7,-46,27*,2
COC(=O)c1ccc(COC(=O)CSCC(=O)Nc2ccc(C)cc2C)cc1,-6,0,1,-7,6,7
O=S1(=O)c2c(F)cccc2OC(COc2ccccc2)CN1CCc1ccc(F)cc1 (stereo not given),-1,0,3,-9,9,-3
CCOC(=O)CCc1c(C)c2ccc(O)cc2oc1=O,i,45*,i,1,i,i
Cc1ccc(N(C)c2nc(N)nc(N)c2N=O)cc1,i,44*,-6,-425,-25,i
O=C1NC[C@@H](CCCCN2CCN(CCC3CCCCC3)C(=O)C2=O)N(Cc2ccccc2)C1=O,6,0,7,5,3,14*
CCOCCCn1c(=N)c(C(=O)NCc2ccc3c(c2)OCO3)cc2c(=O)n3ccccc3nc21,-28,0,-26,1,-77,-18
CCOc1ccccc1N1C(=O)CC(N(O)c2ccccc2)C1=O (stereo not given),1,67*,-1,0,-14,0
COC1=CC(=O)c2c(ccc3ncnc(N)c23)C1=O,-4,2,-1,-12,-6,13*

# Bioassay records deposited in PubChem by The Scripps Research Institute Molecular Screening Center.
